Experimental data from PubChem BioAssay (NCATS).
Results filed as inconclusive are left out. The source made the active and inactive calls. Unless noted, calls follow the shape of the dose curve; as a rule, active = well fitted curve in the direction sought with a large enough effect; inconclusive = small, poorly fitted or top-dose-only effect, or another doubt; inactive = no such curve, though single readings can be large; an effect the other way counts as inactive or inconclusive.

Assays:
[1] = qHTS assay for measurement of the activity of small molecule inhibitors on Zika virus induced Caspase-3 activity in human iPSC derived neural progenitor cells (hNPCs) (AID 1224857); also: nearly all actives have a fitted effect of over 65% in size
Procedure, shortened: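 Cells were plated at 350 per well and grown 16 to 20 hours. Compound pretreatment lasted one hour, after which ZIKV (2 FFU/cell) was added for 6 hours. Percent inhibition was normalized between uninfected and infected controls.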

[2] = qHTS assay for measurement of the activity of small molecule inhibitors on Zika virus induced Caspase-3 activity in human astrocytoma cells (AID 1224859)
Procedure, shortened: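 Percent inhibition of virus-induced caspase-3/7 signal is calculated against uninfected and ZIKV-infected control cells. Cells are SNB-19, infected at 2 FFU/cell for 6 h after 1 h compound exposure.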

[3] = NS1 protein of Zika virus - qHTS assay to identify small molecule inhibitors in human HEK 293 cells (AID 1347053); also: series mostly up to about 46 µM; nearly all actives have a fitted effect of over 55% in size
Procedure, shortened: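 Inhibition of NS1 expression was scored in HEK 293 cells given compound 1 h ahead of MR766 virus (MOI = 0.5). Following 24 h at 37 C, two anti-NS1 antibodies generated a TR-FRET signal, scaled between uninfected and infected controls.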

[4] = qHTS of pediatric cancer cell lines to identify multiple opportunities for drug repurposing: Primary screen for DAOY cells (AID 1347090); also: series mostly up to about 46 µM; nearly all actives have a fitted effect of over 55% in size
Procedure, shortened: (§1)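 Viability measured as metabolically active cells via CellTiter-Glo luminescence following 48 hours of compound exposure, 11-point dilutions in confirmatory testing. 500-1,000 cells/well plated 5 hours before dosing; controls were DMSO and 2.3 µM bortezomib.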

[5] = qHTS of pediatric cancer cell lines to identify multiple opportunities for drug repurposing: Primary screen for SJ-GBM2 cells (AID 1347091)
Procedure, shortened: as §1

[6] = qHTS of pediatric cancer cell lines to identify multiple opportunities for drug repurposing: Primary screen for A673 cells (AID 1347092); also: nearly all actives have a fitted effect of over 45% in size; also: potency is read from the fitted curve at half-maximal effect
Procedure, shortened: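 Titration-based qHTS on A673 cells: MIPE compounds spanned 11 points (0.78 nM to 46 µM final), NPC compounds 8 points (0.59 nM to 46 µM final). Viability after 48 h was measured by ATP luminescence.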

[7] = qHTS of pediatric cancer cell lines to identify multiple opportunities for drug repurposing: Primary screen for SK-N-MC cells (AID 1347093); also: potency is read from the fitted curve at half-maximal effect
Procedure, shortened: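 Metabolically active cells were quantified by ATP-dependent luminescence (CellTiter-Glo, 15 min at room temperature) following 48 h treatment. Cells had been plated at 500-1,000 per well and settled for 5 h beforehand.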

[8] = qHTS of pediatric cancer cell lines to identify multiple opportunities for drug repurposing: Primary screen for BT-37 cells (AID 1347094); also: potency is read from the fitted curve at half-maximal effect
Procedure, shortened: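 Plated cells (500-1,000 per well, growth media) were allowed to settle for 5 hours, treated with compound dilutions for 48 hours, then lysed with CellTiter-Glo for 15 min at room temperature before luminescence reading.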

[9] = target: T1, Tyrosine-protein phosphatase non-receptor type substrate 1 (Homo sapiens) + Leukocyte surface antigen CD47 (Homo sapiens) (UniProt P78324+Q08722); experiment: CD47-SIRPalpha protein protein interaction - LANCE assay qHTS validation (AID 1347057; active = well fitted curve in the direction sought with a large enough effect in the signal ratio, with a control signal flat, not every such curve was filed as active; the % refers to the signal ratio; also: series mostly up to about 38 µM)
Procedure, shortened: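 First, His-tagged CD47 and Eu-labelled anti-His antibody met the compound for 30 min; next, site-specifically biotinylated SIRPalpha was added for 30 min; finally streptavidin-APC was added before reading the TR-FRET ratio.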

[10] = target: T1, Tyrosine-protein phosphatase non-receptor type substrate 1 (Homo sapiens) + Leukocyte surface antigen CD47 (Homo sapiens); experiment: CD47-SIRPalpha protein protein interaction - HTRF assay qHTS validation (AID 1347058; active = well fitted curve in the direction sought with a large enough effect in the signal ratio, not every such curve was filed as active; the % refers to the signal ratio;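 also: recombinant soluble extracellular CD47 with His tag and biotinylated SIRPalpha domains; series mostly up to about 38 µM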)
Procedure, shortened: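 TR-FRET read (Ch1/Ch2 ratio) of soluble extracellular CD47 and Avi-biotinylated SIRPalpha domains in PBS pH 7.4 with 0.05% IGEPAL; 7-point compound titration. Sequential 30 min room-temperature steps; non-biotinylated SIRPalpha as control inhibitor.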

[11] = target: T1, Tyrosine-protein phosphatase non-receptor type substrate 1 (Homo sapiens) + Leukocyte surface antigen CD47 (Homo sapiens); experiment: CD47-SIRPalpha protein protein interaction - Alpha assay qHTS validation (AID 1347059);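 also: bead proximity luminescence from CD47 binding SIRPalpha after compound preincubation with SIRPalpha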
Procedure, shortened: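 Biotinylated Avi-tagged SIRPalpha (25 nM) preincubated 30 min with compound, then His-tagged CD47 (12.5 nM) added 30 min; AlphaScreen with Ni-NTA acceptor and streptavidin donor beads. PBS pH 7.4, 0.05% IGEPAL, room temperature; 7-point titrations.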

[12] = target: Parathyroid hormone/parathyroid hormone-related peptide receptor (Homo sapiens) (UniProt Q03431); experiment: qHTS for PTHR1 Agonists: Optimization Screen against the NCGC LOPAC library (AID 1347079);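 also: GloSensor cAMP luminescence in HEK-293 GP2 cells expressing human PTHR1 with IBMX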
Procedure, shortened: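 Compounds were tested across a qHTS titration. PTHR1-expressing GP2 cells report cAMP rises via GloSensor luminescence after 1 hr compound exposure at 37C with IBMX present.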

[13] = qHTS of pediatric cancer cell lines to identify multiple opportunities for drug repurposing: Primary screen for TC32 cells (AID 1347089); also: nearly all actives have a fitted effect of over 60% in size; also: potency is read from the fitted curve at half-maximal effect
Procedure, shortened: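 A viability screen of TC32 cells was run over 48 h, with primary MIPE doses spanning 0.78 nM–46 µM and NPC doses 0.59 nM–46 µM. ATP luminescence (CellTiter-Glo) served as the read-out.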

[14] = P-glycoprotein substrates identified in KB-3-1 adenocarcinoma cell line, qHTS therapeutic library screen (AID 1346986); also: nearly all actives have a fitted effect of over 60% in size
Procedure, shortened: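 Compounds were tested in dose-response against KB-3-1 and KB-8-5-11 cells at 37 degree C for 72 h, and viability was measured by luminescence. AC50 values came from curve fitting with class-based activity calls.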

[15] = P-glycoprotein substrates identified in KB-8-5-11 adenocarcinoma cell line, qHTS therapeutic library screen (AID 1346987); also: series mostly up to about 44 µM; nearly all actives have a fitted effect of over 65% in size
Procedure, shortened: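 P-gp-mediated resistance screen: KB-8-5-11 cells treated 72 h with compounds in dose-response. CellTiter-Glo viability.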

Measured: Potency

T1 sequence (P78324 whole entry, looked up): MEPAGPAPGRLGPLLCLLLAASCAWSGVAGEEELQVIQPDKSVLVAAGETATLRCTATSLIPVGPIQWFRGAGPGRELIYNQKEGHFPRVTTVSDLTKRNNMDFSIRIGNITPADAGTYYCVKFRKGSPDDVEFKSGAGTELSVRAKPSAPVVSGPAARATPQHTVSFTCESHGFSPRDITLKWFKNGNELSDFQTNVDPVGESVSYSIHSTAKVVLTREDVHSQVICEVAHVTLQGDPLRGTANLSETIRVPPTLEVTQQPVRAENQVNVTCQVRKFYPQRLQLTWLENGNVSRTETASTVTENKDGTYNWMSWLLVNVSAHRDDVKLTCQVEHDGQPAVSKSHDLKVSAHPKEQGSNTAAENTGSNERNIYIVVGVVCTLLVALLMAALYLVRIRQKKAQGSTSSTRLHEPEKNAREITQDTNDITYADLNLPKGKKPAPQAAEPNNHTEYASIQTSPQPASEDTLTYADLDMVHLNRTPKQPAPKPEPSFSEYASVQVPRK
T1 sequence (Q08722 whole entry, looked up): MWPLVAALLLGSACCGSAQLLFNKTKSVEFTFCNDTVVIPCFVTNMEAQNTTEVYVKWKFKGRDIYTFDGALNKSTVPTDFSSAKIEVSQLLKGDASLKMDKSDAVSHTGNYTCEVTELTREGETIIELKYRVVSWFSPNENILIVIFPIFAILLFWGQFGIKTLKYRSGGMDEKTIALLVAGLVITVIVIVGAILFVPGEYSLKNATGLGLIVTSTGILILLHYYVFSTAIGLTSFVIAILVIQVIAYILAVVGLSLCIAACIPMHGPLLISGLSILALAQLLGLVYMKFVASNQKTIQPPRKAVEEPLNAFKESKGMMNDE
Sequence of Parathyroid hormone/parathyroid hormone-related peptide receptor (Homo sapiens) (Q03431 whole entry, looked up): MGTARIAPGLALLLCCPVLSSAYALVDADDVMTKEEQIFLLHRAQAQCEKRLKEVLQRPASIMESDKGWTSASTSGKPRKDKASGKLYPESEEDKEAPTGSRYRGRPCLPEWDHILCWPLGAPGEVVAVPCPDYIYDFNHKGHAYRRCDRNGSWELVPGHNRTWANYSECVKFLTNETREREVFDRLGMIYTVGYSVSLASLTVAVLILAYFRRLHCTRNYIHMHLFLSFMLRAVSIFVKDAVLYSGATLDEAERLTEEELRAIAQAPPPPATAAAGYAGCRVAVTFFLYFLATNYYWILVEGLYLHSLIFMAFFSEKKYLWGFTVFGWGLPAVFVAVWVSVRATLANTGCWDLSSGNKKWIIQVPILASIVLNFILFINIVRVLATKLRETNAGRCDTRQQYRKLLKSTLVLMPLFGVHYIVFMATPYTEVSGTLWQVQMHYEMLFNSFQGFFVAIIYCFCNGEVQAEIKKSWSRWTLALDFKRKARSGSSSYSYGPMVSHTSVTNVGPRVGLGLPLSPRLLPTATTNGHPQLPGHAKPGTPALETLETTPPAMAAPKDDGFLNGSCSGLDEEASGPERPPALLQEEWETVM

CN1CCN(N)CC1
inactive: [1] | [2] | [3] | [4] | [5] | [6] | [7] | [8]

CCN(CC)CCNC(=O)c1ccc(NS(C)(=O)=O)cc1
inactive: [1] | [2] | [9] | [10] | [11] | [12]

O=C(CCC1CCN(Cc2ccccc2)CC1)c1ccc2c(c1)NCCCC2
inactive: [1] | [2] | [3] | [4]

CCOC(=O)C(=O)CCCCCCl
inactive: [1] | [2] | [3] | [4] | [6] | [7] | [8]

OCCOCCN1CCN(C(c2ccccc2)c2ccc(Cl)cc2)CC1 (stereo not given)
inactive: [1] | [2] | [3] | [13] | [5] | [6] | [8]

CCOC(=O)CN1CCCC1=O
inactive: [1] | [2] | [3] | [4] | [5] | [6] | [7] | [8]

CCCCCCCC(=O)[O-].CCCCCCCC(=O)[O-].[Zn+2]
inactive: [1] | [2] | [3] | [4] | [5] | [6] | [7] | [8]

CCCC(=O)O[C@]1(C(=O)CCl)[C@@H](C)C[C@H]2[C@@H]3CCC4=CC(=O)C=C[C@]4(C)[C@@]3(F)C(=O)C[C@@]21C
inactive: [1] | [2] | [13]

Fc1ccc(C(c2ccc(F)cc2)N2CCNCC2)cc1
inactive: [1] | [2] | [3] | [13] | [5] | [6] | [8]

COc1c(C)c2c(c(O)c1C/C=C(\C)CCC(=O)OCCN1CCOCC1)C(=O)OC2
active: [13] 745 nM | [8] 347 nM
inactive: [1] | [2] | [3]

Cc1nc(C2CCCCC2)c(-c2ccc(S(N)(=O)=O)c(F)c2)o1
inactive: [1] | [2] | [3] | [5] | [6] | [7] | [8]

OC(CCCN1CCCCC1)(c1ccccc1)c1ccccc1
inactive: [1] | [2] | [3] | [4] | [5] | [6] | [8]

Cc1oc(-c2ccccc2)nc1CCC(=O)c1ccc(CC2SC(=O)NC2=O)cc1 (stereo not given)
inactive: [1] | [2] | [3] | [13] | [5] | [8]

O=c1[nH]sc2cc(Cl)ccc12
inactive: [1] | [2] | [3]
active: [6] 1 nM | [7] 1 nM

COc1cc(C(=O)OC(COCCC(C)C)CN2CCOCC2)cc(OC)c1OC (stereo not given)
inactive: [14]

CN(C)c1cc2c(Nc3ccc4c(cnn4Cc4ccccc4)c3)ncnc2cn1
inactive: [14]

COC(=O)C1=CO[C@@H](O)[C@@H]2C(CO)=CC[C@H]12
inactive: [9] | [10]

N[C@@H](Cn1ccc(=O)c(O)c1)C(=O)O
inactive: [10]

CCOC(=O)N1CCC(n2c(=O)[nH]c3cc(Cl)ccc32)CC1
inactive: [2] | [3] | [5]

CC[N+](CC)(CC)CCOC(=O)C(C1CCCC1)C1CCCC1
inactive: [2] | [15] | [3] | [13] | [4] | [5] | [8]

CCCCCC1Nc2cc(C(F)(F)F)c(S(N)(=O)=O)cc2S(=O)(=O)N1 (stereo not given)
not listed: [1] | [9] | [10] | [11] | [12] | [14]
inactive: all other assays above

CN(C)[C@@H]1C(=O)C(C(N)=O)=C(O)[C@@]2(O)C(=O)C3=C(O)c4c(O)cccc4C[C@H]3C[C@@H]12
inactive: [2] | [3] | [13] | [4] | [5] | [6] | [7]

CC(CC(C#N)(c1ccccc1)C(C)C)N(C)C (stereo not given)
inactive: [2] | [3] | [4] | [5] | [6] | [7] | [8]

CCCC(=O)O[C@]1(C(=O)COC(=O)CC)CC[C@H]2[C@@H]3CCC4=CC(=O)CC[C@]4(C)[C@H]3[C@@H](O)C[C@@]21C
inactive: [2] | [15] | [3] | [13] | [4] | [6] | [8]

CN(C)CCN(Cc1ccsc1)c1ccccn1
inactive: [2] | [3] | [5] | [6] | [7] | [8]

CCS(=O)(=O)c1ccc(OC)c(C(=O)OC)c1
inactive: [2] | [3] | [13] | [5] | [6] | [7] | [8]

CC(=O)OCC(=O)[C@@]1(O)CCC2C3CCC4=CC(=O)CC[C@]4(C)C3[C@@H](O)C[C@@]21C (stereo not given in full)
inactive: [2] | [15] | [3] | [13] | [4] | [5] | [8]

COC(=O)C1=C(C)NC(C)=C(C(=O)OCCc2ccc(N3CCN(C(c4ccccc4)c4ccccc4)CC3)cc2)C1c1cccc([N+](=O)[O-])c1 (stereo not given)
inactive: [2] | [3] | [13] | [6] | [8]

CC(C)Cc1ccc(C(C)C(=O)OCc2ccccn2)cc1 (stereo not given)
inactive: [2] | [3] | [13] | [4] | [5] | [8]

CCO[C@H](Cc1ccc(OCCc2ccc(OS(C)(=O)=O)cc2)cc1)C(=O)O
not listed: [1] | [9] | [10] | [11] | [12] | [14]
inactive: all other assays above

CC(=O)N[C@@H](CCC(N)=O)C(=O)O
not listed: [1] | [9] | [10] | [11] | [12] | [14]
inactive: all other assays above

CC(C)C[C@@H]1[C@H](c2ccccc2)OC(=O)N1CCCN1CCCCCC1
inactive: [2] | [3] | [13] | [4] | [5] | [6] | [7] | [8]
